The target in the assay is Pantothenate synthetase (Mycobacterium tuberculosis (strain ATCC 25618 / H37Rv)) (UniProt P9WIL5). Kind of assay: Recombinant Mtb pantothenate synthetase (PanC) inhibitors, coupled enzyme, confirmatory (AID 375).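 Note: 0% = full reaction with vehicle and 100% = no enzyme background.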 The conditions noted are these: coupled enzyme assay; at 10 µM, hits give high values.

A number with no mark means an inactive call. The rule behind the calls is not given here.

The term inhibition denotes the relative decrease from the control value, in per cent.

Chain of Pantothenate synthetase (Mycobacterium tuberculosis (strain ATCC 25618 / H37Rv)) (P9WIL5 whole entry, looked up): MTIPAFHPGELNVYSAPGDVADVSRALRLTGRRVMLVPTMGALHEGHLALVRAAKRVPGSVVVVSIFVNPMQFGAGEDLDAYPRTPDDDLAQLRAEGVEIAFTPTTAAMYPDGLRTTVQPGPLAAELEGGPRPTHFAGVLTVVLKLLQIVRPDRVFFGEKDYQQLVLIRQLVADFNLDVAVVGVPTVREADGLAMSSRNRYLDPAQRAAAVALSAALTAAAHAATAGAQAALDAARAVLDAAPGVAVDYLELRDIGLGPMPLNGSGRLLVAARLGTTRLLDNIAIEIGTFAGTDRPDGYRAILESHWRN

As for `CCOC(=O)N1CCN(C(=O)c2ccc3c(SCC(=O)O)c4c(nc3c2)CCCC4)CC1`, the inhibition is 0%.
`CCN1CCN(C(=O)Cn2ncc3ccsc3c2=O)CC1`: the inhibition was 0%.
Take `Cn1c(=O)c2c(nc(Br)n2CCSc2ncccn2)n(C)c1=O`: the inhibition is 9%.
Next, `O=C(Nc1ccc(N2CCOCC2)cc1)c1cc2ccccc2o1`: 0%; `CCC1Cc2c(nc3c4c(nc(N5CCOCC5)c(C#N)c24)NC(C)=N3)O1` (configuration not stated): 0%; `COC(=O)c1cc2ccsc2n1CC(=O)N(C)c1ccccc1`: 10%.
With `COc1ccccc1-c1noc(-c2ccco2)n1`, the inhibition was 6%.
With `CC(C)c1ccc(NC(=O)CCNS(=O)(=O)c2cccc3nonc23)cc1`, the inhibition was 0%.
In the case of `CCOC(=O)N1CCC(c2cc(=O)n3[nH]cc(C(=O)OC)c3n2)CC1`, the inhibition is 0%.
As for `OCCNc1nc2ccc(Cl)cc2[nH]1`, the inhibition was 0%.
On to `COCCn1nnnc1C(c1cc2cc(C)cc(C)c2[nH]c1=O)N1CCN(c2ccccc2F)CC1` (configuration not stated), for which the inhibition is 2%.
The result for `O=C(COC(=O)CCC1CCCC1)Nc1ccc(Cl)cn1` reads 2%; that for `CCCc1nnc(NC(=O)CCC(=O)N2CCN(CCOc3ccc(C)cc3)CC2)s1`, 5%.
For the molecule `CC(C)(C)C(=O)Cn1c[n+](N)cn1`, the inhibition was 1%.
On to `COc1cccc(CC(NC(C)=O)C(=O)NC2CCN(c3c4c(nc5ncnn35)CCC4)CC2)c1` (configuration not stated), for which the inhibition is 5%.
On to `Cc1c(-n2c(CN3C(=O)c4ccccc4C3=O)nc3ccccc3c2=O)c(=O)n(-c2ccccc2)n1C`, for which the inhibition is 0%.
Next, `Oc1ccc2ccccc2c1CN1CCN(c2ccccc2F)CC1`: 1%.

Source of the values: PubChem BioAssay.
